CSC inhib: cancer stem cell viability inhibitors, primary screen, luminescence | cancer stem cell-like cells viability | inhibition, % at 7.5 µM | hit rate 1.1% among 300,000; in the data active = inhibition above about 75%; tested in HMLE shEcad cells
NR3A LBD binder: binders of NR3A ligand-binding domain, primary screen, biophysical, differential scanning fluorimetry, uHTS; hit rate 2.5% among 340,000; Tm shift relative to glycine control, % at 25 µM; NR3A LBD differential scanning fluorimetry, Tm shift; 0% = protein alone, 100% = glycine-bound protein; Glutamate receptor ionotropic, NMDA 3A (GRIN3A) ligand-binding domain;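 active = melting temperature shift of at least 10% of the positive control shift, at one fixed dose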
MPTP inh: mitochondrial permeability transition pore inhibitors, primary screen, biochemical, isolated mouse mitochondria, absorbance | Ca2+ swelling absorbance, 30 min | inhibition, % at 10 µM | hit rate 1.4% among 360,000;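 active = inhibition of 50% or more, scaled per plate between neutral and stimulator controls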
Mdm2 MdmX PPI: inhibitors of human Mdm2-MdmX association, primary screen, cell-based, luminescence, split luciferase, SaOS-2, uHTS; Protein Mdm4 (Homo sapiens) + E3 ubiquitin-protein ligase Mdm2 (Homo sapiens), …; SaOS-2 split-luciferase Mdm2/MdmX complementation; inhibition, % at 8 µM; hit rate 3% among 330,000; AID 485346, 2010;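 active = inhibition of at least 50% at 8 µM in the primary screen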
Target sequence (O15151 whole entry, looked up): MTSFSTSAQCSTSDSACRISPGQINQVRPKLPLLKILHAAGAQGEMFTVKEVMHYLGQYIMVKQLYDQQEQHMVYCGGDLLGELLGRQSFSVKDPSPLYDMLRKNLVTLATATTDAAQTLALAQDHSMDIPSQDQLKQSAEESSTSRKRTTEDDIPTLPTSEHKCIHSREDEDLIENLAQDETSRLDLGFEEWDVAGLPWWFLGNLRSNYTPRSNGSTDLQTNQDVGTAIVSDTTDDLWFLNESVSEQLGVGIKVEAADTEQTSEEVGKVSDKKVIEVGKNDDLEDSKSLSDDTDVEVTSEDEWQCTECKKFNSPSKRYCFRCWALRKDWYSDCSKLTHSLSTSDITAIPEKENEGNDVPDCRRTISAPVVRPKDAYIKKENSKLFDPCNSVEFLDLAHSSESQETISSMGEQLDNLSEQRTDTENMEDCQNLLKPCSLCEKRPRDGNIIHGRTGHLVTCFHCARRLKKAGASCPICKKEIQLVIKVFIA
Target sequence (Q00987 whole entry, looked up): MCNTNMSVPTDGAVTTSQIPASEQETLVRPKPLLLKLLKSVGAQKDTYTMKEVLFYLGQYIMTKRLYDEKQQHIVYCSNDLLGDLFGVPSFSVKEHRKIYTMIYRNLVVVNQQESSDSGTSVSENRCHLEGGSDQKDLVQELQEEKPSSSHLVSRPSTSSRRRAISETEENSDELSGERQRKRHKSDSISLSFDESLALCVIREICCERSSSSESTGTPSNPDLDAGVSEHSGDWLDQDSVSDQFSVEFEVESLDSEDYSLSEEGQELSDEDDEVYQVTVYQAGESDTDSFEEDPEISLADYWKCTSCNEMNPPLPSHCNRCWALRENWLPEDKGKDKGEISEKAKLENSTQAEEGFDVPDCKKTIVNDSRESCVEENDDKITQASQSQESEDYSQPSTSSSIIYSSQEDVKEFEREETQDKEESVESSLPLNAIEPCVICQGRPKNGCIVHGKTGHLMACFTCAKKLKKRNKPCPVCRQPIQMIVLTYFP
Beta cell apopt: inhibitors of cytokine-induced beta cell apoptosis, primary screen, luminescence; INS-1E cytokine-induced death, ATP luminescence, 48 h; percent of positive-control rescue, neutral wells zero; AID 435005, 2010; hit rate 0.8% among 300,000; protection from apoptosis, % (concentration not given with the values);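 active = Every replicate reaches about 75%, or at least half do and their mean reaches it too, limit read from the data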;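 note: higher means more ATP so stronger rescue from cytokine killing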
Gli-Sufu block: Gli-Sufu pathway antagonists, primary screen, luciferase luminescence, Sufu-KO-LIGHT cells, uHTS | Sufu-KO-LIGHT fibroblasts, Gli luciferase reporter luminescence | inhibition, % at 5 µM | hit rate 0.74% among 340,000 | AID 588413, 2011;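 active = inhibition above about 55%, limit read from the data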
Mdm2-MdmX conf: Mdm2-MdmX complex disruptors, retested hits, confirmation, luminescence, single concentration | inhibition, % at 8 µM | hit rate 55% among 10,000 | shares compounds with Mdm2 MdmX PPI | Mdm2-MdmX binding, luminescent assay; in the data active = inhibition above about 40%
FLuc counter: full-length luciferase signal inhibition, confirmation, counter-screen for Mdm2/MdmX interaction inhibitor project, cell-based, single concentration, SaOS-2; inhibition, % at 8 µM; SaOS-2 full-length luciferase counterscreen, luminescence; AID 504607, 2011; shares compounds with Mdm2 MdmX PPI; hit rate 77% among 6,200;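 active = mean inhibition at 8 µM reaching about 37%, which flags the compound as non-specific, limit read from the data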;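 note: p53-null SaOS-2 cells with luciferase driven by a doxycycline-inducible promoter; compound on cells about two nights before reading with doxycycline added after day one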
Each line names hits and unclear results; the compound was inactive in the other large screens (follow-up assays come after a bar, where shown). Only some compounds are listed: those with a hit (about 6.6% of all), similar ones and a draw of the others.

COc1ccccc1OCCC(=O)OCC(=O)Nc1ccc(Br)cc1F	none
Cn1nccc1C(=O)N/N=C/c1c(O)ccc2ccccc12	Mdm2 MdmX PPI 82, Beta cell apopt 100, Gli-Sufu block 85 | Mdm2-MdmX conf 80 | FLuc counter inactive
COc1cc([C@@H]2C[C@H]3CN(c4ccccc4)C(=O)[C@]34CCCN24)cc(OC)c1OC	none
Cc1cccc(NC(=S)N=Nc2c(O)n(C)c3ccc(S(=O)(=O)N4CCOCC4)cc23)c1	Mdm2 MdmX PPI 54 | Mdm2-MdmX conf 54 | FLuc counter 64
CCN(CC)c1ccc2c(cc1=O)[C@@H](NC)CCc1cc(OC)c(OC)c(OC)c1-2	Mdm2 MdmX PPI 68.9 | Mdm2-MdmX conf 61.2 | FLuc counter 90.5
C=C1C(=O)C=C2CN(C(=O)c3ccccc3)[C@@](Cc3ccc(F)cc3)(C(=O)OC)[C@@H]12	NR3A LBD binder 11.5, Mdm2 MdmX PPI 100.3, Beta cell apopt 113.2, Gli-Sufu block 62.4 | Mdm2-MdmX conf 99.8 | FLuc counter inactive
Cc1ccc(N(C(=O)Cc2c[nH]c3ccccc23)C(C(=O)NC2CCCCC2)c2ccco2)cc1 (stereo not given)	Mdm2 MdmX PPI 54.9 | Mdm2-MdmX conf 40.1 | FLuc counter 85.7
c1nc(NCc2ccc3c(c2)OCO3)c2cc(-c3ccoc3)ccc2n1	Mdm2 MdmX PPI 81 | Mdm2-MdmX conf 75 | FLuc counter 51
O=C(NNc1ccccc1[N+](=O)[O-])Nc1ccc(F)cc1F	none
O=C(CN1C(=O)/C(=C\c2ccc(F)cc2)Oc2ccccc21)N1CCN(c2ccccn2)CC1	Mdm2 MdmX PPI 79.3 | Mdm2-MdmX conf inactive | FLuc counter 78.5
Cc1ccc(/C(N)=N/OC(=O)c2ccc3c(c2)OCO3)cc1	none
O=C(CSc1nc2ccccc2c(=O)n1CCCN1CCOCC1)Nc1ccc(F)c(Cl)c1	Mdm2 MdmX PPI 52.4 | Mdm2-MdmX conf inactive
COc1cc(-c2cccc([C@H]3[C@@H]4C=CC[C@@H](C)[C@@H]4C(=O)N3Cc3ccccc3)c2)cc(OC)c1OC	Mdm2 MdmX PPI 83 (no result: CSC inhib, Beta cell apopt) | Mdm2-MdmX conf inactive
CCOc1ccc(CCNC(=O)CCS(=O)(=O)c2ccc(OC)cc2)cc1OCC	none
CCCCCCCCCCCCCCCC[n+]1ccc(C(N)=O)cc1	NR3A LBD binder 16, Mdm2 MdmX PPI 78 (no result: CSC inhib) | Mdm2-MdmX conf 77 | FLuc counter 57
O=C(c1cc2n(n1)C(C(F)(F)F)CC(c1ccc(F)cc1)N2)N1CCCC1 (stereo not given)	none
CCOc1ccc(S(=O)(=O)N2CCCC(C(=O)NCC3CCCO3)C2)cc1Cl (stereo not given)	none (no result: Beta cell apopt)
Cc1nc2ccccn2c1-c1csc(Nc2ccc(C(=O)O)cc2)n1	Mdm2 MdmX PPI 52.6 | Mdm2-MdmX conf 53.5 | FLuc counter 63.5
O=C(Oc1c(-c2ccccc2Cl)oc2ccccc2c1=O)c1ccc(Cl)cc1	Mdm2 MdmX PPI 67 | Mdm2-MdmX conf 53 | FLuc counter 48
CCc1ccc(/C=C/C(=O)c2c(C)cc(C)[nH]c2=O)cc1	Mdm2 MdmX PPI 72 | Mdm2-MdmX conf 48 | FLuc counter inactive
CCCCCc1cc(=O)oc2c(C(CCN3CCCC3)c3cc(OC)c(OC)c(OC)c3)c(OC)cc(OC)c12 (stereo not given)	Mdm2 MdmX PPI 100 | Mdm2-MdmX conf 62 | FLuc counter 39
CCOC(=O)C1=C(c2ccccc2)O/C(=C(/C#N)C(F)(F)F)S1	Mdm2 MdmX PPI 101, Beta cell apopt 116 (no result: NR3A LBD binder, MPTP inh, Gli-Sufu block) | Mdm2-MdmX conf 99 | FLuc counter inactive
COc1ccc(C(=O)NC(=S)Nc2ccc3oc(=O)ccc3c2)cc1OC	none
COc1ccc(-c2cccc3c2NC(=O)C3=O)cc1OC	none (no result: CSC inhib, Beta cell apopt)
CCOC(=O)c1c(C)n(-c2ccc(C)cc2)c2ccc(OCC(O)CNCC3CCCO3)cc12 (stereo not given)	CSC inhib 118, Mdm2 MdmX PPI 78 | Mdm2-MdmX conf 42 | FLuc counter 62
CCC(C)(C)c1ccc(OCCCC[n+]2ccc(C)cc2)c(C(C)(C)CC)c1	CSC inhib 106, Mdm2 MdmX PPI 98, Beta cell apopt 115, Gli-Sufu block 84 (no result: MPTP inh) | Mdm2-MdmX conf 97 | FLuc counter 53
COC(=O)C(C(=O)Nc1ccc(OC)cc1)C1CCCCCC1 (stereo not given)	Mdm2 MdmX PPI 56 | Mdm2-MdmX conf 40 | FLuc counter 66
Cc1nnc2c3ccccc3c(-c3ccccc3)nn12	Mdm2 MdmX PPI 64 | Mdm2-MdmX conf inactive
Cc1n(C)c2cc(Cl)ccc2[n+]1Cc1ccccc1	none
C[C@H]1CN([C@@H](C)CO)C(=O)CCCn2cc(nn2)CO[C@@H]1CN(C)C(=O)Cc1ccccc1	none (no result: CSC inhib, NR3A LBD binder, Mdm2 MdmX PPI, Beta cell apopt, Gli-Sufu block)
CNc1cncc(-c2ccc(OC)cc2OC)n1	none (no result: CSC inhib, NR3A LBD binder, Mdm2 MdmX PPI, Beta cell apopt, Gli-Sufu block)
COc1ccc(NC(=O)C(=O)c2cn(CC(=O)N3CCCC3)c3ccccc23)cc1	Mdm2 MdmX PPI 58 | Mdm2-MdmX conf 55 | FLuc counter 89
Nc1ccccc1C#CC(=O)c1ccccc1	Mdm2 MdmX PPI 96, Beta cell apopt 91 | Mdm2-MdmX conf 63 | FLuc counter 55
COc1ccc(C(=O)O/N=C(\N)c2ccc(Cl)cc2)cc1	NR3A LBD binder 21, Mdm2 MdmX PPI 100 | Mdm2-MdmX conf inactive | FLuc counter 163
O=C(O)COCC(=O)Nc1ccc(-n2nc(C(F)(F)F)cc2-c2cccs2)cc1	none
COc1ccc(C(=O)NC(=S)NNC(=O)c2ccc3ccccc3n2)cc1	NR3A LBD binder 11, Mdm2 MdmX PPI 56 | Mdm2-MdmX conf inactive | FLuc counter 52
CCOc1ccc(NC(=O)CN(C)C(=O)c2c(-c3ccccc3)noc2C)cc1OCC	none (no result: CSC inhib)
CC(C)c1ccc(C(C)NC(=O)C2CCCC2)cc1 (stereo not given)	none (no result: Gli-Sufu block)
O=C(Nc1ccccc1N1CCOCC1)c1ccc2c(c1)OCCO2	none
CC(Sc1n[nH]c(N)n1)C(=O)Nc1cccc2ccccc12 (stereo not given)	none (no result: CSC inhib)
CCOC(=O)Sc1nc2ncncc2[nH]1	none (no result: CSC inhib, Mdm2 MdmX PPI, Beta cell apopt)
Cc1nnc(C)n1/N=C/c1ccc(O)cc1	none (no result: NR3A LBD binder, Gli-Sufu block)
CCNc1cc(N2CCCC2)ccc1[N+](=O)[O-]	Mdm2 MdmX PPI 51 | Mdm2-MdmX conf inactive
CCCCn1c(N)c(N(CC(C)C)C(=O)c2ccc(Br)s2)c(=O)[nH]c1=O	none
COc1cc(/C=C/c2ccc3cccc(O)c3n2)cc(OC)c1OC	Mdm2 MdmX PPI 84 (no result: NR3A LBD binder) | Mdm2-MdmX conf 76 | FLuc counter inactive
